Measured values taken from PubChem BioAssay (NCATS).
Values joined by “and” are separate entries in the source; they are usually repeats but may differ in a detail not shown here. Equal values may be shown once. Results filed as inconclusive are left out. Active and inactive are the calls of the source. Calls follow the shape of the dose curve; as a rule, active = well fitted activation curve with a large enough effect; inconclusive = small, poorly fitted or top-dose-only effect; inactive = no such curve, though single readings can be large or run the other way.

molecular target: Cellular tumor antigen p53 (Homo sapiens) (UniProt P04637); experiment: Primary qHTS for small molecule compounds that upregulate eGFP-tagged delta133p53alpha (in N-terminal) cells. (AID 2060322); details: NCI-H358 eGFP-delta133p53alpha fluorescence, 24 h; activation: stronger effect = higher value; also: nearly all actives have a fitted effect of over 75% in size;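 as to activation: cells pre-induced with doxycycline then dosed without doxycycline; series mostly up to about 56 µM; 0% = DMSO vehicle and 100% = reference activator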
How it was run: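 NCI-H358 cells pre-induced 24 h with 10 ng/ml doxycycline for eGFP-delta133p53alpha, plated dox-free and exposed 24 h at 37C to titrated compounds. Fixed, Hoechst-stained; gated GFP peak intensity by laser scanning cytometry, normalized to DMSO (0%) and 57.5 uM 5-azacytidine (100%).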
Potency is read from the fitted curve at half-maximal effect.

Chain of Cellular tumor antigen p53 (Homo sapiens) (P04637 whole entry, looked up): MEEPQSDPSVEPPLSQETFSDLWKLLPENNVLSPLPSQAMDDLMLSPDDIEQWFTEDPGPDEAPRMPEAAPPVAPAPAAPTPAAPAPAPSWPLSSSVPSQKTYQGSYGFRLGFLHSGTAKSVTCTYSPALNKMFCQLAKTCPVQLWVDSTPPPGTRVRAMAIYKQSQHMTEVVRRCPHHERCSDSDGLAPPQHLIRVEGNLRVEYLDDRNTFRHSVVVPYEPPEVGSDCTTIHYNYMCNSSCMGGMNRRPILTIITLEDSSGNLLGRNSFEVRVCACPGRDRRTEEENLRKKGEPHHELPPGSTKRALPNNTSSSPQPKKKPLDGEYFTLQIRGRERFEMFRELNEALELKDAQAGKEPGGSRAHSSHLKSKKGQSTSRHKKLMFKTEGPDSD

Which activation does the source give for `CC=CC[C@@H](C)C(=O)[C@H]1C(=O)N[C@@H](C(C)C)C(=O)N(C)CC(=O)N(C)[C@@H](CC(C)C)C(=O)N[C@@H](C(C)C)C(=O)N(C)[C@@H](CC(C)C)C(=O)N[C@@H](C)C(=O)N[C@H](C)C(=O)N(C)[C@@H](CC(C)C)C(=O)N(C)[C@@H](CC(C)C)C(=O)N(C)[C@@H](C(C)C)C(=O)N1C` here?
The activation was 34.2% (inactive).

How did the activation turn out when `O=C(CCCN1CCC(O)(c2ccc(Br)cc2)CC1)c1ccc(F)cc1` was run?
Its activation is 3.35% (inactive).

With `CC(C)COC(=O)c1ccc(N)cc1` as the molecule, how does the activation read?
The activation was 2.82% (inactive).

With `NC[C@H]1O[C@H](O[C@H]2[C@H](O[C@@H]3O[C@H](CO)[C@@H](O)[C@H]3O)C(O)[C@H](N)C[C@@H]2N)[C@H](N)[C@@H](O)[C@@H]1O` (stereo partly drawn) as the molecule, how does the activation read?
Its activation is 0% (inactive).

`O=C1C(O)=C(O)C(=O)C(O)=C1O` was tested. Which activation did it give?
The activation was -14.1% (inactive).

`O=c1[nH]c(=O)n([C@H]2C[C@@H](O)[C@@H](CO)O2)cc1C=CBr` was tested. Which activation did it give?
The activation was 11.1% (inactive).

How did the activation turn out when `C/C(=C(/OCCOc1ccc(Cl)cc1)c1ccc(Cl)cc1Cl)n1ccnc1` was run?
Its activation is 7.53% (inactive).

With `CCc1cccc2c(CCO)c[nH]c12` as the molecule, how does the activation read?
The activation was -27.7% (inactive).

Which activation does the source give for `COc1cc(C(C)C)c(Oc2cnc(N)nc2N)cc1I` here?
The activation was 3.67% (inactive).

Which activation does the source give for `CCCCCC1Nc2cc(C(F)(F)F)c(S(N)(=O)=O)cc2S(=O)(=O)N1` (stereo not drawn) here?
The activation was -4.18% (inactive).

How did the Potency turn out when `Cn1cc(C=CC(=O)c2cccc(F)c2)cc1C=CC(=O)NO` was run?
Its Potency is 38.5 µM (active).

For `COc1ccc(-c2coc3cc(O)ccc3c2=O)cc1`, which activation is on record?
The activation was -10.4% (inactive).

With `Cc1cccc(Nc2ccncc2S(=O)(=O)NC(=O)NC(C)C)c1` as the molecule, how does the activation read?
Its activation is 14.1% (inactive) and -1.67% (inactive).

With `C#CC(C)(CC)OC(=O)c1ccccc1C(=O)O` (stereo not drawn) as the molecule, how does the activation read?
The activation was -11.9% (inactive).

How did the activation turn out when `CCOC(=O)c1ccc(N)cc1` was run?
The activation was 8.37% (inactive).

Which activation does the source give for `O=C1c2ccccc2S(=O)(=O)N1CCCCN1CCN(c2ncccn2)CC1` here?
Its activation is 13.4% (inactive).

`Cc1c(O)cccc1C(=O)N[C@@H](CSc1ccccc1)[C@H](O)CN1C[C@H]2CCCC[C@@H]2C[C@@H]1C(=O)NC(C)(C)C` was tested. Which activation did it give?
The activation was -23% (inactive).

For `Cn1c([N+](=O)[O-])cnc1COC(N)=O`, which activation is on record?
Its activation is -9.6% (inactive).

For `O=C(CCc1ccc(O)cc1)c1c(O)cc(O)cc1O[C@@H]1O[C@H](CO)[C@H](O)[C@H](O)[C@H]1O`, which activation is on record?
The activation was 1.26% (inactive).

With `CC1(C)SCCN(S(=O)(=O)c2ccc(OCC#CCO)cc2)[C@@H]1C(=O)NO` as the molecule, how does the activation read?
The activation was 9.74% (inactive).

With `COc1ccc2nc(NC(=O)Nc3ccccc3)sc2c1` as the molecule, how does the activation read?
The activation was -19.8% (inactive).

Which activation does the source give for `CC(C)N=C(N)/N=C(\N)Nc1ccc(Cl)cc1` here?
The activation was 0.837% (inactive).

For `O=C(NCC(=O)N1CCCCC1)Nc1ccc2nnsc2c1`, which activation is on record?
Its activation is -6.7% (inactive).
